From PubChem BioAssay (EPA / NIEHS)
Values joined by “and” are separate entries in the source; they are usually repeats but may differ in a detail not shown here. Identical values can stand only once. Inconclusive results are not listed. A structure can be active in one record and inactive in another. Active and inactive are the calls of the source. The calls were made as follows, unless noted: active = hit-call score of the fitted dose curve at least 0.9, where 1 is the maximum; inactive = score below 0.9.

Assays:
[1] = target: Estrogen receptor (Homo sapiens) (UniProt P03372); assay: CCTE_Deisenroth_AIME_384WELL_LUC_Shift: CCTE's 384-well Estrogen Receptor Transactivation Assay with AIME metabolic competence data shift (ERTA luciferase; difference in metabolism positive and negative), Deisenroth Lab (AID 2284041);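 also: shift is response with S9 minus without S9 so positive means metabolism raised ER signal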
Chain of Estrogen receptor (Homo sapiens) (P03372 whole entry, looked up): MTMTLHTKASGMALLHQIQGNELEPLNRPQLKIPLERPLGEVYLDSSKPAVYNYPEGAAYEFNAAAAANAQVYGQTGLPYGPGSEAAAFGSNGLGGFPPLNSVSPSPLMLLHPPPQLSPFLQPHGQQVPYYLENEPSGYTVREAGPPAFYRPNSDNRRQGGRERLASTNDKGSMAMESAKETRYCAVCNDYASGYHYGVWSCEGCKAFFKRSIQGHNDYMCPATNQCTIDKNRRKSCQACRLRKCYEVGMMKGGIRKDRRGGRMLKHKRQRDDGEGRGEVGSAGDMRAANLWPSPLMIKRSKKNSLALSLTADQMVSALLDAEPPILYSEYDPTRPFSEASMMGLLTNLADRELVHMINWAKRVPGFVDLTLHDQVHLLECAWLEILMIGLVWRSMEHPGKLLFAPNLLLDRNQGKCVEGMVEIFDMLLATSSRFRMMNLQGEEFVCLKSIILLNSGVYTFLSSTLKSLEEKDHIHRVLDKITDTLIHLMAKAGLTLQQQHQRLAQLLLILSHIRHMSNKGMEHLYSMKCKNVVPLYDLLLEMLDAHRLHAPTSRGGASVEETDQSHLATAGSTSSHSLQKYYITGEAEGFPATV
In short: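 Chemicals (0.002–200 uM, 10 points) pre-incubated 2 h with alginate-encapsulated induced male Sprague Dawley rat liver S9 or S9-free, then medium applied 24 h to VM7Luc4E2 cells; luciferase. Endpoint is per-concentration difference, S9-positive minus negative.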

[2] = CCTE_Shafer_MEA_dev_burst_rate: CCTE's Neural Network Formation Assay for Burst Rate, Shafer Lab (AID 2284042);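 as to AC50: potency for loss of burst rate below DMSO control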
In short: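 Rat primary cortical cultures on PEI/laminin MEA; compound from plating, re-dosed at DIV 5, 9 media change. Single-electrode bursts/recording length, well mean of active electrodes; AUC over DIV 5–12 recordings; loss-of-signal vs DMSO.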

[3] = CCTE_Shafer_MEA_dev_bursting_electrodes_number: CCTE's Neural Network Formation Assay for Number of Bursting Electrodes, Shafer Lab (AID 2284043; active = hit-call score of the fitted dose curve at least 0.9, where 1 is the maximum;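 as to AC50: potency is for loss of bursting electrodes relative to DMSO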)
In short: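 Primary rat cortical neurons plated on 16-electrode MEA wells, exposed from day 0 with compound renewed at DIV 5 and 9. Electrodes bursting ≥1 burst per 2 min counted on days 5, 7, 9 and 12; trapezoidal AUC across days, fitted for loss versus DMSO.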

[4] = CCTE_Shafer_MEA_dev_per_burst_interspike_interval: CCTE's Neural Network Formation Assay for Burst Interspike Interval, Shafer Lab (AID 2284044);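 also: mean spike spacing inside bursts as AUC over recordings on days 5 7 9 12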;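 as to AC50: potency for a decrease of within-burst interspike interval below DMSO level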
In short: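 Spontaneous activity of maturing rat cortical networks is recorded on DIV 5, 7, 9 and 12 under chronic compound exposure beginning at plating. Endpoint: burst interspike interval well-mean, collapsed into trapezoidal AUC and fitted in the negative direction relative to DMSO.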

[5] = CCTE_Shafer_MEA_dev_burst_duration_mean: CCTE's Neural Network Formation Assay for Mean Burst Duration, Shafer Lab (AID 2284045);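 as to AC50: curve fitted for loss meaning shorter burst duration than DMSO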
In short: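 Primary rat cortical neurons on 48-well 16-electrode MEA plates, exposed from day 0 with renewal at DIV 5 and 9; spontaneous activity recorded on days 5, 7, 9, 12. Well-mean burst duration across bursting electrodes, collapsed as trapezoidal AUC; DMSO baseline.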

[6] = CCTE_Shafer_MEA_dev_interburst_interval_mean: CCTE's Neural Network Formation Assay for Mean Interburst Interval, Shafer Lab (AID 2284046);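 also: well-mean interburst interval of bursting electrodes as AUC over four recording days; curve fitted for decrease in interburst interval relative to DMSO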
In short: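 Rat cortical neurons, 1.5 x 10^5 cells/well, 48-well MEA; compound from day 0 through DIV 12, media and treatment renewed DIV 5/9. Recordings DIV 5, 7, 9, 12; well-mean interburst interval → trapezoidal AUC, loss direction vs DMSO.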

[7] = CCTE_Shafer_MEA_dev_network_spike_number: CCTE's Neural Network Formation Assay for Number of Network Spikes, Shafer Lab (AID 2284048);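 as to AC50: fit as a loss of signal meaning fewer network spikes than DMSO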
In short: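 Primary rat cortical neurons on PEI/laminin 48-well MEA plates, dosed from plating day 0 for 12 days, renewed at DIV 5 and 9. Network spike counts recorded DIV 5, 7, 9, 12, collapsed as trapezoidal AUC; DMSO baseline.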

[8] = CCTE_Shafer_MEA_dev_network_spike_peak: CCTE's Neural Network Formation Assay for Mean Number of Electrodes in Network Spike, Shafer Lab (AID 2284049);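 as to AC50: fitted for loss of signal meaning fewer electrodes in network spikes than DMSO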
In short: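 Network-spike peak electrode count from recordings on days 5, 7, 9 and 12 was combined as trapezoidal area under the curve. Rat cortical cultures were treated continuously from plating, with compound renewed at each feed (DIV 5, 9); fits versus DMSO.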

[9] = CCTE_Shafer_MEA_dev_spike_duration_mean: CCTE's Neural Network Formation Assay for Mean Spike Duration, Shafer Lab (AID 2284051);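 also: mean network spike duration pooled as area under curve over DIV 5 to 12 recordings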;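 as to AC50: potency for a decrease in mean network spike duration versus DMSO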
In short: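 Rat cortical primary cultures, 48-well MEA (16 electrodes/well); compound from plating, renewed DIV 5, 9. Network spike duration (AxIS adaptive detector) recorded DIV 5/7/9/12, combined as trapezoidal AUC; loss direction vs DMSO.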

[10] = CCTE_Shafer_MEA_dev_network_spike_duration_std: CCTE's Neural Network Formation Assay for Standard Deviation of Network Spike Duration, Shafer Lab (AID 2284052);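 also: area under curve of spike duration SD across recording days 5 to 12; hits are decreases in network spike duration SD versus DMSO vehicle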
In short: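 Rat cortical cultures, 1.5 x 10^5 cells/well, exposed continuously from plating to DIV 12 with media/compound renewal at DIV 5, 9. Spontaneous activity recorded DIV 5/7/9/12, AxIS adaptive spike detector; AUC across days; negative direction vs DMSO.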

[11] = CCTE_Shafer_MEA_dev_per_network_spike_spike_number_mean: CCTE's Neural Network Formation Assay for Mean Number of Spikes in a Network Spike, Shafer Lab (AID 2284053);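 as to AC50: fitted as decrease in spikes per network spike relative to DMSO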
In short: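 Rat cortical primary cultures on 48-well MEA; compound from day 0, re-dosed with full media change DIV 5, 9. Recorded DIV 5, 7, 9, 12; spikes in 0.05 s window at network-spike peak ÷ total network spikes; AUC; loss vs DMSO.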

[12] = CCTE_Shafer_MEA_dev_LDH: CCTE's Lactate Dehydrogenase Assay for Cytotoxicity in the Neural Network Formation Assay, Shafer Lab (AID 2284068; active = hit-call score of the fitted dose curve at least 0.9, where 1 is the maximum;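 also: exposure for twelve days from plating with re-dosing on DIV 5 and 9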)
In short: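 Rat cortical primary neurons, MEA culture; dosing day 0–12, full medium plus compound exchange DIV 5, 9. Read-out: LDH enzyme activity, spectrophotometric. DMSO = negative control/baseline; signal loss → cytotoxicity.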

[13] = CCTE_Shafer_MEA_dev_AB: CCTE's Alamar Blue Assay for Cytotoxicity in the Neural Network Formation Assay, Shafer Lab (AID 2284083; active = hit-call score of the fitted dose curve at least 0.9, where 1 is the maximum;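 also: resazurin reduction fluorescence as viability of cultured neurons; twelve days of exposure from plating with re-dosing on DIV 5 and 9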)
In short: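 Rat cortical primary cultures, 1.5 x 10^5 cells/well on MEA; continuous compound exposure over 12 days of network development, re-dosed with full medium change DIV 5 and 9. Alamar Blue fluorescence; loss of signal = cytotoxicity vs DMSO baseline.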

[14] = CCTE_Shafer_MEA_dev_mutual_information_norm: CCTE's Neural Network Formation Assay for Mutual Information Normalization, Shafer Lab (AID 2284091);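 as to AC50: mutual information between electrodes summarised as area under curve across four recording days; potency is for a decrease in mutual information relative to DMSO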
In short: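 Primary rat cortical neurons on PEI-coated 48-well MEA plates, 1.5 x 10^5 cells/well, exposed from day 0 through day 12 with re-dosing at DIV 5 and 9. Mutual information between electrodes recorded days 5, 7, 9, 12; trapezoidal AUC, loss-of-signal fit versus DMSO.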

[15] = CCTE_Shafer_MEA_dev_correlation_coefficient_mean: CCTE's Neural Network Formation Assay for Mean Correlation Coefficient, Shafer Lab (AID 2284093);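 as to AC50: well mean pairwise spike train correlation integrated as AUC over recording days 5 to 12; potency fitted for loss of correlation relative to DMSO vehicle wells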
In short: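 Rat cortical cultures, 1.5 x 10^5 cells/well, dosed from day 0 for 12 days. Spontaneous spikes recorded DIV 5/7/9/12; electrode-pair correlation coefficients averaged, AUC taken. Fit in loss direction vs DMSO.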

DIO2 (gene 1734) = assay: CCTE_GLTED_hDIO2: CCTE's human Deiodinase 2 (DIO2) Inhibition Assay, Great Lakes Toxicology and Ecology Division (GLTED) Lab (AID 2284050; active = hit-call score of the fitted dose curve at least 0.9, where 1 is the maximum)
In short: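 In this cell-free test, chemicals are exposed to human deiodinase type 2 for 3 hours. Released iodide is determined spectrophotometrically via the Sandell-Kolthoff method, and signal loss relative to DMSO is fitted.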

DIO3 (gene 1735) = assay: CCTE_GLTED_hDIO3: CCTE's human Deiodinase 3 (DIO3) Inhibition Assay, Great Lakes Toxicology and Ecology Division (GLTED) Lab (AID 2284055; active = hit-call score of the fitted dose curve at least 0.9, where 1 is the maximum;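 also: potency is for inhibition seen as loss of released iodide signal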)
In short: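 Enzyme activity is tracked as iodide release from substrate by recombinant human DIO3 over 3 h with chemical present. A second Sandell-Kolthoff step converts iodide to an absorbance signal, fitted relative to DMSO.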

[16] = CCTE_Shafer_MEA_acute_AB: CCTE's Alamar Blue Assay for Cytotoxicity in the Neural Acute Assay, Shafer Lab (AID 2284069; active = hit-call score of the fitted dose curve at least 0.9, where 1 is the maximum;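 also: active compounds lower the viability signal compared with DMSO wells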)
In short: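 Read-out: resazurin fluorescence (ex 544, em 590 nm) after CTB reagent at 1:6 dilution in fresh media. Cells: primary rat cortical neuron networks, DIV 13 or 15, chemically exposed on MEA plates; DMSO as negative control/baseline.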

Measured: AC50

COP(N)(=O)SC (stereo not given)
inactive: [1] | [2] | [4] | [5] | [6] | [7] | [8] | [9] | [10] | [11] | [12] | [13] | [14] | [15]
active: [3] 0.0901 µM | [8] 15 µM

N#Cc1cc(Br)c(O)c(Br)c1
inactive: [1]

C=CCC1=C(C)C(OC(=O)C2C(C=C(C)C)C2(C)C)CC1=O (stereo not given)
active: [3] 5.72 µM and 14.8 µM | [7] 1.15 µM | [8] 2.93 µM and 14.8 µM | DIO2 (gene 1734) 44.9 µM | [11] 24.5 µM | DIO3 (gene 1735) 40.9 µM | [12] 23.6 µM | [13] 22.8 µM | [14] 917 nM | [15] 4.1 µM
inactive: [1] | [2] | [4] | [5] | [6] | [7] | [9] | [10] | [11] | [16] | [13] | [14] | [15]

O=C(O)c1nc(Cl)ccc1Cl
inactive: [1] | [16]

CC1=C(C(=O)Nc2ccccc2)SCCO1
inactive: [1]

CCNc1nc(Cl)nc(NC(C)C)n1
active: DIO3 (gene 1735) 21.7 µM
not listed: [12] | [13]
inactive: all other assays above

CC(Oc1ccc(Cl)cc1Cl)C(=O)O (stereo not given)
inactive: [1] | [16]

COc1cnc(OC)n2nc(NS(=O)(=O)c3c(OCC(F)F)cccc3C(F)(F)F)nc12
active: [1] 28 µM

C#CCOS(=O)OC1CCCCC1Oc1ccc(C(C)(C)C)cc1 (stereo not given)
inactive: [1] | [16]

C=CC1(C)OC(=O)N(c2cc(Cl)cc(Cl)c2)C1=O (stereo not given)
active: [1] 42.4 µM | [3] 21.6 µM | [8] 50 µM | [15] 50 µM
not listed: DIO2 (gene 1734) | DIO3 (gene 1735) | [16]
inactive: all other assays above

CCCCNC(=O)OCC#CI
inactive: [1] | [16]
active: [2] 3.94 µM and 1.33 µM | [3] 3.82 µM and 1.48 µM | [4] 7.65 µM and 1.63 µM | [5] 4.03 µM and 1.28 µM | [6] 3.24 µM and 2.21 µM | [7] 2.92 µM and 1.21 µM | [8] 3.81 µM and 1.53 µM | [9] 3.81 µM and 1.12 µM | [10] 2.46 µM and 1.09 µM | [11] 2.76 µM and 1.55 µM | [12] 3.84 µM and 1.13 µM | [13] 3.1 µM and 1.55 µM | [14] 1.81 µM and 1.09 µM | [15] 3.8 µM and 1.05 µM

CCON=C(CC)C1=C(O)CC(c2c(C)cc(C)cc2C)CC1=O (stereo not given)
inactive: [1]

CCc1nn(C)c(C(=O)NCc2ccc(C(C)(C)C)cc2)c1Cl
inactive: [1]

CCOC(=O)CC(SP(=S)(OC)OC)C(=O)OCC (stereo not given)
inactive: [4] | [5] | [7] | [10]
active: [2] 22.7 µM and 2.98 µM | [3] 14.9 µM and 4.64 µM | [4] 3.72 µM | [6] 16.8 µM and 15 µM | [7] 11.7 µM | [8] 14.2 µM and 8.93 µM | [9] 13.1 µM and 4.76 µM | [10] 13.3 µM | [11] 13 µM and 8.1 µM | [12] 19.9 µM and 24.6 µM | [13] 22.9 µM and 25.1 µM | [14] 7.87 µM and 3.88 µM | [15] 12.7 µM and 22.6 µM

O=C(O)COc1nc(Cl)c(Cl)cc1Cl
inactive: [1]

CCOc1cc(Oc2ccc(C(F)(F)F)cc2Cl)ccc1[N+](=O)[O-]
inactive: [1]
active: [2] 9.62 µM | [3] 5.27 µM | [4] 11.4 µM | [5] 6.99 µM | [6] 4.76 µM | [7] 6.09 µM | [8] 6.67 µM | [9] 4.18 µM | [10] 1.13 µM | [11] 4.48 µM | [12] 17.7 µM | [13] 30 µM | [14] 4490 nM | [15] 6.5 µM
